PubChem BioAssay (NCATS)
Values joined by “and” are separate entries in the source; they are usually repeats but may differ in a detail not shown here. Equal values may be shown once. Results filed as inconclusive are left out. A call without a number means that no potency is given here. Active and inactive are the calls of the source. Unless noted, calls come from the whole dose curve.

Assays:
[1] = molecular target: Alpha-galactosidase (Coffea arabica) (UniProt Q42656); assay: Counterscreen for Glucocerebrosidase Inhibitors: qHTS Assay for Coffee Bean alpha-Galactosidase at pH 4.5 (AID 957; active = well fitted curve in the direction sought with a large enough effect; an effect the other way counts as inactive or inconclusive)
Chain of Alpha-galactosidase (Coffea arabica) (Q42656 whole entry, looked up): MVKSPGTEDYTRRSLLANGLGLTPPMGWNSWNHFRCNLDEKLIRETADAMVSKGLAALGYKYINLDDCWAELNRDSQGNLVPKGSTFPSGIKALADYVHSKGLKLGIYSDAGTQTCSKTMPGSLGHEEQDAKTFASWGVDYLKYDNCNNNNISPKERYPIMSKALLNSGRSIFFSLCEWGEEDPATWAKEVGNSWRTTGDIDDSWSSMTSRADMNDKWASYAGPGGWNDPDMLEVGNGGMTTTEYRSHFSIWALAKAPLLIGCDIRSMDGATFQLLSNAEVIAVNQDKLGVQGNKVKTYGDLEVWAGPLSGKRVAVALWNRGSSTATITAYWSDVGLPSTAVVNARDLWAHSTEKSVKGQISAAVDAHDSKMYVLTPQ
Summary of the method: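 Fluorogenic read-out: 4-methylumbelliferone at Ex 365/Em 440 nm after NaOH/glycine stop (pH 10). Enzyme 2 nM, 4-MU-alpha-galactoside 80 uM, citrate buffer pH 4.5, 20 min RT; normalized to no-enzyme and enzyme controls.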

[2] = molecular target: Alpha-galactosidase (Coffea arabica) (UniProt Q42656); assay: Counterscreen for Glucocerebrosidase Inhibitors: qHTS Assay for Coffee Bean alpha-Galactosidase at pH 5.9 (AID 998; active = well fitted curve in the direction sought with a large enough effect; an effect the other way counts as inactive or inconclusive)
Summary of the method: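 Enzyme 2 nM + cpd (0.7 nM–77 uM titration) + 4-MU-alpha-Gal 80 uM, pH 5.9 citrate/Tween-20, RT 20 min, NaOH/glycine stop pH 10, fluor 365/440. Normalized to no-enzyme and full-activity controls; Hill-fit AC50.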

[3] = Validation screen for inhibitors of Lassa infection (AID 463096); note: potency is the fitted concentration of half-maximal effect
[4] = Inducers of the Endoplasmic Reticulum Stress Response (ERSR) in human glioma: Validation (AID 504836; active = well fitted curve in the direction sought with a large enough effect; an effect the other way counts as inactive or inconclusive)
Summary of the method: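 Stably transfected U87-MG glioma cells carrying a GRP78-based luciferase sensor; 16 h compound incubation. Luminescence end-point read 10 min after Bright-Glo addition at room temperature.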

[5] = qHTS for Inhibitors of the Functional Ribonucleoprotein Complex (vRNP) of Lassa (LASV) Arenavirus: LASV Primary Screen - GLuc reporter signal (AID 1347082; calls by dose curve; tested in HEK293 reporter line; note: nearly all actives have a fitted effect of over 60% in size; note: potency is the fitted concentration of half-maximal effect)
[6] = qHTS for Inhibitors of the Functional Ribonucleoprotein Complex (vRNP) of Lymphocytic Choriomeningitis Arenaviruses (LCMV): Viability assay - alamar blue signal for LCMV Primary Screen (AID 1347085; calls by dose curve; tested in HEK293 reporter line; note: nearly all actives have a fitted effect of over 80% in size; note: potency is the fitted concentration of half-maximal effect)
[7] = molecular target: Nucleoprotein (Lymphocytic choriomeningitis virus (strain Armstrong)) (UniProt P09992); assay: qHTS for Inhibitors of the Functional Ribonucleoprotein Complex (vRNP) of Lymphocytic Choriomeningitis Arenaviruses (LCMV): LCMV Primary Screen - GLuc reporter signal (AID 1347086); note: nearly all actives have a fitted effect of over 70% in size; note: potency is the fitted concentration of half-maximal effect
Chain of Nucleoprotein (Lymphocytic choriomeningitis virus (strain Armstrong)) (P09992 whole entry, looked up): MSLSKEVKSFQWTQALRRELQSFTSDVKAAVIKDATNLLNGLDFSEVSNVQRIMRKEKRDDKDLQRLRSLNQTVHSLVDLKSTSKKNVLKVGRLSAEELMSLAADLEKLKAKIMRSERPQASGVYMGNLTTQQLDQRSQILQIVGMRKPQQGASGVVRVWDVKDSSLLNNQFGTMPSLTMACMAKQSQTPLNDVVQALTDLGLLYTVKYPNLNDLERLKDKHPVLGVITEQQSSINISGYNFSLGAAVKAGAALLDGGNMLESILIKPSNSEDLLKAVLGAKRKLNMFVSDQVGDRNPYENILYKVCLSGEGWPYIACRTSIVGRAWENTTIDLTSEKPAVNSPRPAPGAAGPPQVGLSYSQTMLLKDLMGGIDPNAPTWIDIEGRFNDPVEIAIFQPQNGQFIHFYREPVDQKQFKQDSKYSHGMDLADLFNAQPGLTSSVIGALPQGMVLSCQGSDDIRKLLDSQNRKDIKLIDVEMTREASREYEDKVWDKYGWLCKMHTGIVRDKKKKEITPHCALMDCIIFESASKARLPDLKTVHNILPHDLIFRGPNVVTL

[8] = Cytotoxicity counterscreen for inhibitors of SARS-CoV-2 cell entry (AID 1645845); note: nearly all actives have a fitted effect of over 50% in size
Summary of the method: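 Counterscreen run in the same HEK293-ACE2 line as the pseudotyped-particle entry assay, without particles. Viability after 48 h at 37 C was read as ATP luminescence, scaled between cell-containing and cell-free wells.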

[9] = qHTS profiling of the MIPE4 collection as inhibitors of Plasmodium falciparum (3D7) proliferation (AID 743344; call rule not given here); conditions: P. falciparum 3D7 in erythrocytes, SYBR Green DNA fluorescence, 72 h; at 28.5 µM (top of the series) unless noted
Summary of the method: (§1)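 Parasite DNA was quantified by SYBR Green I fluorescence (ex 485, em 535 nm) after overnight lysis in saponin/Triton buffer at room temperature. Cultures at 0.3% parasitemia and 2.5% hematocrit were first exposed to compound for 72 h at 37 C; signals were normalised to artemisinin (0.29 uM) and vehicle wells.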

[10] = qHTS profiling of the MIPE4 collection as inhibitors of Plasmodium falciparum (DD2) proliferation (AID 743345; call rule not given here); conditions: P. falciparum Dd2 in erythrocytes, SYBR Green DNA, 72 h; at 28.5 µM (top of the series) unless noted
Summary of the method: as §1

[11] = qHTS profiling of the MIPE4 collection as inhibitors of Plasmodium falciparum (DD2) proliferation (Rep 2) (AID 743346; call rule not given here); conditions: P. falciparum Dd2 in erythrocytes, SYBR Green DNA, 72 h; at 28.5 µM (top of the series) unless noted
Summary of the method: as §1

[12] = qHTS profiling of the MIPE4 collection as inhibitors of Plasmodium falciparum (HB3) proliferation (AID 743347; call rule not given here); conditions: P. falciparum HB3 in erythrocytes, SYBR Green DNA, 72 h; at 28.5 µM (top of the series) unless noted
Summary of the method: as §1

[13] = Primary qHTS to identify inhibitors of SARS-CoV-2 cell entry (AID 1645846); conditions: activity change, negative = inhibition: at 57.1 µM (top of the series) unless noted; note: potency is the fitted concentration of half-maximal effect; nearly all actives have a fitted effect of over 45% in size
Summary of the method: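 HEK293-ACE2 (Expi293F, stable hACE2), 1500 cells/well, o/n 37C; cpd 23 nL pin, 1 h; MLV-PP w/ SARS-CoV-2-S (Wuhan-Hu-1, Δ19 C-term); 48 h 37C; Bright-Glo luminescence; normalized vs S-PP and bald PP.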

[14] = molecular target: Bile acid receptor (Homo sapiens) (UniProt Q96RI1); assay: qHTS assay for small molecule agonists of farnesoid X receptor signaling (AID 588527); conditions: HEK293T FXR-UAS-bla, beta-lactamase ratio, 16 h; activation: stronger effect = higher value
Chain of Bile acid receptor (Homo sapiens) (Q96RI1 whole entry, looked up): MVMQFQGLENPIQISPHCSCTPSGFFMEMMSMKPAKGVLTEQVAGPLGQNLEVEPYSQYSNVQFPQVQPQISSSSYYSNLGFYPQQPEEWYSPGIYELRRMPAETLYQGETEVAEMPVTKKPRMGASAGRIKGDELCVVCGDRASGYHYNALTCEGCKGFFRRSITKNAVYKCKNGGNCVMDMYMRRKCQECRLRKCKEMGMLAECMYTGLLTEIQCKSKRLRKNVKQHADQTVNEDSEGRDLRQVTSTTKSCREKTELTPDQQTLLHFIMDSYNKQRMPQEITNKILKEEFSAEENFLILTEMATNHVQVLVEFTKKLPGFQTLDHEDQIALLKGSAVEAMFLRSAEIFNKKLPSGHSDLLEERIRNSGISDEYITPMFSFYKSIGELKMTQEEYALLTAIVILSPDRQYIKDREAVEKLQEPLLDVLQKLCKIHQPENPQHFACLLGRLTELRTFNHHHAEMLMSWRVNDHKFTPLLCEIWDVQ
Summary of the method: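 FXR-UAS-bla HEK293T cells (10% dialyzed FBS) preincubated 5-7 h at 37 C, then compounds at up to 92 uM for 16 h at 37 C. CCF4 beta-lactamase read-out after 2 h RT. Normalized to chenodeoxycholic acid (100 uM) and DMSO; Hill fit gave EC50 and efficacy.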

[15] = molecular target: Peroxisome proliferator-activated receptor delta (Homo sapiens) (UniProt Q03181); assay: qHTS assay for small molecule agonists of peroxisome proliferator-activated receptor delta signaling (AID 588534)
Chain of Peroxisome proliferator-activated receptor delta (Homo sapiens) (Q03181 whole entry, looked up): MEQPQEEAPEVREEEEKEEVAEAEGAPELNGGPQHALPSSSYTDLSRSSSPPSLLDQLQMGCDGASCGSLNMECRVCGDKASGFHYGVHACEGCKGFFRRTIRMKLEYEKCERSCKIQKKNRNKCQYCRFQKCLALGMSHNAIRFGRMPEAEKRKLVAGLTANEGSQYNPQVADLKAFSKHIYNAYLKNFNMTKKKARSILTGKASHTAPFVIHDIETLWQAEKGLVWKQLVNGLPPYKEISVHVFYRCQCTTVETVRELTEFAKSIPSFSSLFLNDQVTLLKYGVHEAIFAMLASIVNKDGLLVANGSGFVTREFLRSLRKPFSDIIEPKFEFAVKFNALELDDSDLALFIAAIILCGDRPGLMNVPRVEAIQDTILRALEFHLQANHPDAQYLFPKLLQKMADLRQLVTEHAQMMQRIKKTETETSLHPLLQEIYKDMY
Summary of the method: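 Titration series tested in agonist mode on beta-lactamase reporter cells; 18 hrs at 37 C after a 5 hr pre-incubation. Readout: CCF4 fluorescence, 2 hrs RT. Hill equation gives EC50 and maximal response.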

Cc1ccc(S(=O)(=O)N[C@@H](Cc2ccccc2)C(=O)CCl)cc1
outcome [1]: inactive
outcome [2]: inactive
Potency [3]: 7.08 µM (active)
outcome [4]: inactive
Potency [5]: inactive
Potency [6]: inactive
Potency [7]: inactive
Potency [8]: inactive

O=c1cccc2c1c1cc[nH]c3ccc(=O)n2c31
Potency [5]: inactive
Potency [7]: inactive

CCOC(=O)N1CCN([N+]([O-])=NOc2ccc([N+](=O)[O-])cc2[N+](=O)[O-])CC1
Potency [5]: inactive
Potency [7]: inactive

NC(N)=Nc1nc(CSCCC(N)=NS(N)(=O)=O)cs1
Potency [5]: inactive
Potency [7]: inactive

CC(C)NC[C@@H](O)c1ccc(O)c(O)c1
outcome [4]: inactive
Potency [5]: inactive
Potency [6]: inactive
Potency [7]: inactive

CC(N[C@H]1CCCC[C@H]1NC(=O)c1ccc(Cl)cc1)c1cccc2ccccc12 (some centres undefined)
parasite growth, % of DMSO control [9]: 31.1%
parasite growth remaining, % of DMSO control (lower = more inhibition) [10]: 79.2%
parasite growth, % of control (lower = inhibition) [11]: 64%
growth, % of control [12]: 39.9%
Potency [5]: inactive
Potency [6]: 3.43 µM (active)
Potency [7]: 4.85 µM (active)
Potency [8]: inactive
Potency [13]: 28.2 µM (active)

COc1cc(OC)c2c(c1Cl)O[C@@]1(C2=O)[C@H](C)CC(=O)C[C@@H]1OC
Potency [5]: inactive
Potency [7]: inactive

CNC(=O)[C@H](CC1=CN=C2C=CCC=C12)NC(=O)[C@@H](CC(=O)NO)CC(C)C
Potency [5]: 15.3 µM (active)
Potency [7]: 3.43 µM (active)

Fc1ccc(CNc2ncnc3ccc(F)cc23)cc1
Potency [5]: 19.3 µM (active)
Potency [6]: inactive
Potency [7]: 24.3 µM (active)
Potency [13]: 8.91 µM (active)

COc1ccc(CN2CCc3cc(OC)c(OC)cc3C2)cc1O
Potency [5]: inactive
Potency [7]: inactive

CC[C@H](C)[C@@H]1NC(=O)CNC(=O)c2csc(n2)[C@H](C(C)(C)O)OC(=O)C(C)(C)[C@H](CCCC(C)(Cl)Cl)OC(=O)c2csc1n2
Potency [5]: inactive
Potency [7]: inactive

O=c1c(-c2ccc(O)cc2)coc2cc(O)ccc12
outcome [1]: inactive
outcome [2]: inactive
Potency [3]: inactive
outcome [4]: inactive
activation [14]: 2% (inactive) and 3.27% (inactive)
Potency [15]: inactive
Potency [5]: inactive
Potency [6]: inactive
Potency [7]: inactive
Potency [8]: inactive
